# According to paper PMC5540273 (PLoS ONE, 2017):
# Test system: SgK110
# Details: concentration: 1 μM, replicates: in singlicate; n = 1
# 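Further: KINOMEscan kinase panel screen.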
row,Compound,%Inh
1,[2H]C([2H])(c1cccc(C(F)(F)F)c1C)n1ccn2c(=O)nc(N3CCOCC3)cc12 [GSK2336394],0%
2,N#Cc1c(N2CCOCC2)sc(-c2ccn[nH]2)c1-c1ccc(Cl)cc1,0%
3,CN(C1=C(c2ccccc2)C(=O)NC1=O)c1ccccc1 [SB-334860],0%
4,Cc1cn2c(=O)cc(N3CCOCC3)nc2n1Cc1cccc(Cl)c1Cl [GSK2334006],0%
5,Fc1ccc(-c2ncn(CCCN3CCOCC3)c2-c2cccnc2)cc1 [SB-211743],17%
6,O=c1cc(N2CCOCC2)nc2n(Cc3cccc(F)c3)ccn12 [GSK2297430],0%
7,O=C(Nc1cccc(-c2nn3ncccc3c2-c2ccnc(Nc3cccc(C(F)(F)F)c3)n2)c1)c1c(F)cccc1F [GSK299495],0%
8,Cc1c2ccc(N(C)c3ccnc(Nc4cccc(S(N)(=O)=O)c4)n3)cc2nn1Cc1ccccc1.Cl.Cl [GW787226],2%
9,O=C(Nc1n[nH]c2cc(-c3cccc(F)c3)ccc12)C1CC1 [SB-735464],0%
10,CCCCCc1nc2c(N)ncnc2n1CCCCC [SKF-97255],3%
11,Cc1ccc(C(=O)NCC(N)=O)cc1-n1c(C)cc(OCc2ccc(F)cc2F)c(Br)c1=O,0%
12,NCC(NC(=O)c1cc(-c2cn[nH]c2)c(-c2ccnc3[nH]ccc23)s1)c1ccccc1.O=C(O)C(F)(F)F.O=C(O)C(F)(F)F (stereo not drawn) [GSK1325775],66%
13,COc1ccc(Nc2nccc(N3CCC(NC(=O)Nc4cccc(C(C)=O)c4)C3)n2)cc1 (stereo not drawn) [GSK1379731],0%
14,COCCNC(=O)c1ccc(-c2cc(C(=O)NC3CC3)cc(F)c2C)cc1 [GW868318],21%
15,COC(=O)Nc1nc2cc(Oc3ccc(NC(=O)Nc4cc(F)ccc4F)cc3)ccc2[nH]1.Cl [GW701424],0%
16,O=C(c1ccc(-c2cc(-c3c[nH]nc3-c3ccccn3)ccn2)cc1)N1CCOCC1 [GW812171],32%
17,NS(=O)(=O)c1cccc(-c2ccc3nccc(-c4cccc(S(N)(=O)=O)c4)c3c2)c1 [GW867253],0%
18,CN1c2ccc(CNc3ccc(F)cc3)cc2-c2c(cnn2C)S1(=O)=O,0%

row,Compound,%Inh
1,O=c1cc(N2CCOCC2)nc2n(Cc3cccc(C(F)(F)F)c3)ccn12 [GSK2297543],0%
2,Nc1nccc(-c2c(-c3ccc(F)cc3)ncn2C2CCN(CC(F)(F)F)CC2)n1 [SB-236560],0%
3,O=c1cc(N2CCOCC2)nc2n(Cc3cccc(Cl)c3Cl)c(C3CC3)nn12 [GSK2358994],0%
4,Fc1ccc(-c2ncn(CCCN3CCOCC3)c2-c2ccccn2)cc1 [SB-211742],16%
5,CC(C)Oc1ccc2c(-c3ccnc(Nc4ccc(N5CCN(C)CC5)cc4)n3)cnn2n1 [GW696155],29%
6,COc1ccc(COc2cc(-n3cnc4ccccc43)sc2C(N)=O)cc1 [GSK1024304],0%
7,C[C@@H](Oc1cc(-n2cnc3ccc(NC(=O)NC(C)(C)C)cc32)sc1C(N)=O)c1ccccc1Cl [GSK346294],0%
8,Cl.Nc1ncnc2occ(-c3ccc(NC(=O)Nc4cc(C(F)(F)F)ccc4F)cc3)c12 [SB-707548],0%
9,COc1cc2c(cc1OCCN1CCN(C)CC1)ncc1c3ccc(C#N)cc3[nH]c21,0%
10,O=C(NCCNc1ccnc(Nc2ccc(F)cc2)n1)Nc1ccccc1F [GSK1379880],55%
11,O=C(NCCNc1ccnc(Nc2ccc(F)cc2)n1)c1cc2ccccc2s1 [GSK1379874],0%
12,COc1cc2ncn(-c3cc(OCc4sccc4Cl)c(C(N)=O)s3)c2cc1OC [GSK448459],0%
13,Cc1cccc(-c2nc(-c3ccc(S(C)(=O)=O)cc3)sc2-c2ccncc2)c1,2%
14,CCc1nc(-c2cccc(C)c2)c(-c2ccnc(NCc3ccccc3)c2)s1,22%
15,c1ccc(-c2cc(-c3c[nH]nc3-c3ccccn3)ccn2)cc1 [GW576604],0%
16,COc1cc(Nc2nccc(N3CCC(NC(=O)c4cccc(NC(C)=O)c4)C3)n2)cc(OC)c1OC (stereo not drawn) [GSK1379754],2%
17,Cn1ccc2ncnc(Oc3ccc(NC(=O)Nc4ccncc4)c(Cl)c3)c21,30%
18,Cl.Oc1cccc(Nc2ccnc3cc(-c4ccncc4)ccc23)c1 [GW494601],0%

# Test system: T1, TAK1
# T1 construct: gene MAP3K7
# Details: concentration: 1 μM, replicates: in singlicate; n = 1
row,Compound,%Inh
1,[2H]C([2H])(c1cccc(C(F)(F)F)c1C)n1ccn2c(=O)nc(N3CCOCC3)cc12 [GSK2336394],0%
2,N#Cc1c(N2CCOCC2)sc(-c2ccn[nH]2)c1-c1ccc(Cl)cc1,14%
3,CN(C1=C(c2ccccc2)C(=O)NC1=O)c1ccccc1 [SB-334860],18%
4,Cc1cn2c(=O)cc(N3CCOCC3)nc2n1Cc1cccc(Cl)c1Cl [GSK2334006],0%
5,Fc1ccc(-c2ncn(CCCN3CCOCC3)c2-c2cccnc2)cc1 [SB-211743],0%
6,O=c1cc(N2CCOCC2)nc2n(Cc3cccc(F)c3)ccn12 [GSK2297430],0%
7,O=C(Nc1cccc(-c2nn3ncccc3c2-c2ccnc(Nc3cccc(C(F)(F)F)c3)n2)c1)c1c(F)cccc1F [GSK299495],0%
8,Cc1c2ccc(N(C)c3ccnc(Nc4cccc(S(N)(=O)=O)c4)n3)cc2nn1Cc1ccccc1.Cl.Cl [GW787226],4%
9,O=C(Nc1n[nH]c2cc(-c3cccc(F)c3)ccc12)C1CC1 [SB-735464],6%
10,CCCCCc1nc2c(N)ncnc2n1CCCCC [SKF-97255],0%
11,Cc1ccc(C(=O)NCC(N)=O)cc1-n1c(C)cc(OCc2ccc(F)cc2F)c(Br)c1=O,0%
12,NCC(NC(=O)c1cc(-c2cn[nH]c2)c(-c2ccnc3[nH]ccc23)s1)c1ccccc1.O=C(O)C(F)(F)F.O=C(O)C(F)(F)F (stereo not drawn) [GSK1325775],78%
13,COc1ccc(Nc2nccc(N3CCC(NC(=O)Nc4cccc(C(C)=O)c4)C3)n2)cc1 (stereo not drawn) [GSK1379731],0%
14,COCCNC(=O)c1ccc(-c2cc(C(=O)NC3CC3)cc(F)c2C)cc1 [GW868318],14%
15,COC(=O)Nc1nc2cc(Oc3ccc(NC(=O)Nc4cc(F)ccc4F)cc3)ccc2[nH]1.Cl [GW701424],8%
16,O=C(c1ccc(-c2cc(-c3c[nH]nc3-c3ccccn3)ccn2)cc1)N1CCOCC1 [GW812171],10%
17,NS(=O)(=O)c1cccc(-c2ccc3nccc(-c4cccc(S(N)(=O)=O)c4)c3c2)c1 [GW867253],6%
18,CN1c2ccc(CNc3ccc(F)cc3)cc2-c2c(cnn2C)S1(=O)=O,0%

row,Compound,%Inh
1,O=c1cc(N2CCOCC2)nc2n(Cc3cccc(C(F)(F)F)c3)ccn12 [GSK2297543],0%
2,Nc1nccc(-c2c(-c3ccc(F)cc3)ncn2C2CCN(CC(F)(F)F)CC2)n1 [SB-236560],21%
3,O=c1cc(N2CCOCC2)nc2n(Cc3cccc(Cl)c3Cl)c(C3CC3)nn12 [GSK2358994],0%
4,Fc1ccc(-c2ncn(CCCN3CCOCC3)c2-c2ccccn2)cc1 [SB-211742],0%
5,CC(C)Oc1ccc2c(-c3ccnc(Nc4ccc(N5CCN(C)CC5)cc4)n3)cnn2n1 [GW696155],56%
6,COc1ccc(COc2cc(-n3cnc4ccccc43)sc2C(N)=O)cc1 [GSK1024304],0%
7,C[C@@H](Oc1cc(-n2cnc3ccc(NC(=O)NC(C)(C)C)cc32)sc1C(N)=O)c1ccccc1Cl [GSK346294],0%
8,Cl.Nc1ncnc2occ(-c3ccc(NC(=O)Nc4cc(C(F)(F)F)ccc4F)cc3)c12 [SB-707548],98.6%
9,COc1cc2c(cc1OCCN1CCN(C)CC1)ncc1c3ccc(C#N)cc3[nH]c21,90.6%
10,O=C(NCCNc1ccnc(Nc2ccc(F)cc2)n1)Nc1ccccc1F [GSK1379880],0%
11,O=C(NCCNc1ccnc(Nc2ccc(F)cc2)n1)c1cc2ccccc2s1 [GSK1379874],0%
12,COc1cc2ncn(-c3cc(OCc4sccc4Cl)c(C(N)=O)s3)c2cc1OC [GSK448459],0%
13,Cc1cccc(-c2nc(-c3ccc(S(C)(=O)=O)cc3)sc2-c2ccncc2)c1,3%
14,CCc1nc(-c2cccc(C)c2)c(-c2ccnc(NCc3ccccc3)c2)s1,0%
15,c1ccc(-c2cc(-c3c[nH]nc3-c3ccccn3)ccn2)cc1 [GW576604],16%
16,COc1cc(Nc2nccc(N3CCC(NC(=O)c4cccc(NC(C)=O)c4)C3)n2)cc(OC)c1OC (stereo not drawn) [GSK1379754],0%
17,Cn1ccc2ncnc(Oc3ccc(NC(=O)Nc4ccncc4)c(Cl)c3)c21,0%
18,Cl.Oc1cccc(Nc2ccnc3cc(-c4ccncc4)ccc23)c1 [GW494601],41%
